APOBEC3A inh: inhibitors of human APOBEC3A DNA deaminase; P31941; 0.41% of 330,000 active; inhibition, % at 20 µM; recombinant A3A, FAM/TAMRA ssDNA deamination fluorescence; AID 493011;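 active means at least 40% inhibition at 20 µM here, with at most 30% in a related deaminase screen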;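 further: plate controls were A3A with DMSO for no effect and wells lacking A3A enzyme for full effect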
HGIII-sPLA2 inh: Inhibits HGIII-sPLA2 liposome hydrolysis, primary screen; AID 743126; QFRET BODIPY PC-A2 liposome hydrolysis, fluorescence; 0.56% of 370,000 active; Q9NZ20; inhibition, % at 12.2 µM;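 active means inhibition above mean plus 3 SD of compounds lying within the high and low control bounds, cut at about 19% in these data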;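 further: 0% = median of test compound wells and 100% = no enzyme DMSO wells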
CTSL1 counter: blocks F. hepatica cathepsin L1 in PFM18AAP counter-screen. 0.49% of 300,000 active. recombinant F. hepatica cathepsin L1, Z-Leu-Arg-MCA fluorescence. inhibition, % at 5.96 µM;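 active means inhibition above the mean of all tested compounds plus 3 SD, set per screening campaign, cut at about 17% in these data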;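 further: 0% = plate median of test compound wells and 100% = 1 µM Z-Phe-Ala-diazomethylketone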
A3G deaminase: inhibitors of human APOBEC3G DNA deaminase | Q9HC16 | recombinant A3G, ssDNA deamination FAM/TAMRA fluorescence | 0.28% of 330,000 active | inhibition, % at 20 µM | AID 493012;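 active means inhibition of at least 40% at 20 µM, with no more than 30% in the related APOBEC3A deaminase screen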;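 further: plate controls were DMSO wells with A3G for no effect and wells lacking A3G enzyme for full effect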
Target sequence (Q9HC16 whole entry, looked up): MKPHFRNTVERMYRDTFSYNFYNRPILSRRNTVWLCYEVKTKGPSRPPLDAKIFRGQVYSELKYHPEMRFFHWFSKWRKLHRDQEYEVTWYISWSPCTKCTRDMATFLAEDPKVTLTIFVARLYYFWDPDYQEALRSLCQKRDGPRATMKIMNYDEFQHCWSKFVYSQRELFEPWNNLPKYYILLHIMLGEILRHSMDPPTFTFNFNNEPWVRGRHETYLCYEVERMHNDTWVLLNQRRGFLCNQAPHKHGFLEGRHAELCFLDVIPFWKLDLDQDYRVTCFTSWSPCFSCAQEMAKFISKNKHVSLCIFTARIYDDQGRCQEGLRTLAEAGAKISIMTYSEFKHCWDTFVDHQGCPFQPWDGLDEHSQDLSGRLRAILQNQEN
NALP1 yeast inh: blocks the NALP1 inflammasome reconstituted in yeast | S. cerevisiae NALP1/ASC/caspase-1 growth, X-gal OD620, 72 h | inhibition, % at 10 µM | 0.61% of 280,000 active | AID 2071; in the data active means inhibition mostly above about 24%, no sharp cut-off; inactive means mostly below about 32%
* marks the source's active call; other numbers are inactive results; . = no result given. Sampled rows, rich in hits. Any-hit rate of the full collection: about 2%.

SMILES | APOBEC3A inh | HGIII-sPLA2 inh | CTSL1 counter | A3G deaminase | NALP1 yeast inh
O=C(CSc1nc2[nH]ncc2c(=O)[nH]1)NCc1ccccc1 | -2.5 | 4.2 | -0.7 | -9.3 | 28.2
O=C(NCc1ccc(Cl)cc1)C1CCCN(C(=O)c2ccc(Cl)cc2)C1 (stereo not given) | 1.1 | 4.4 | . | -4.4 | .
CN1C2=N[C@H](c3cccc(C(F)(F)F)c3)CC(=O)N2/C(=C\c2ccccc2)[C@H]1c1ccccc1 | . | -4.0 | . | . | .
O=C1C=C(Nc2ccccc2C(=O)O)c2ccccc2C1=O | 10.6 | 5.4 | 28.9* | -2.1 | .
CCOC(=O)c1cn(CC(=O)Nc2cccc(F)c2)nn1 | -0.5 | -1.9 | -4.5 | -2.9 | 21.0*
O=C(CSc1nnc(COc2ccccc2)n1Cc1ccco1)Nc1ccc(OCc2ccccc2)cc1 | . | -17.5 | . | . | .
O=C(/C=C/c1ccc(F)cc1)c1ccccc1Br | 3.3 | -1.1 | -4.3 | -0.9 | 54.9*
Cc1ccccc1Nc1cc(C)c2c(O)cccc2n1 | -4.8 | -11.8 | -2.9 | -13.1 | 56.0*
CCSc1nnc([C@H](Cc2ccccc2)NC(=O)OC(C)(C)C)o1 | -0.3 | -2.5 | 1.1 | -12.1 | 9.9
CCOC(=O)c1[nH]c2ccccc2c1NC(=O)c1ccc2c(c1)OCO2 | -2.1 | -15.6 | -1.7 | -0.3 | 40.4*
NC(=S)N/N=C/c1ccc(-c2cccc([N+](=O)[O-])c2)o1 | -7.2 | 8.3 | 24.8* | -13.2 | 7.4
CCOC(=O)C1(C(=O)OCC)Cc2c([nH]c3ccccc23)[C@]2(N1)C(=O)N(C)c1ccc(Br)cc12 | . | -16.3 | . | . | .
O=C(Nn1cnnc1)c1ccc([N+](=O)[O-])cc1Cl | 2.5 | 20.8* | -1.8 | -6.4 | .
O=C(CSc1nc2ccccc2[nH]1)N1CCN(c2ccccc2)CC1 | 2.9 | -8.7 | -0.4 | 5.2 | 16.3
C=CCNC(=S)N/N=C(\C)c1ccccn1 | -3.4 | -2.0 | 1.7 | -7.4 | 77.7*
CC1(C)CC(=O)c2cn3nc(C(F)(F)F)nc3nc2C1 | -3.4 | 6.8 | 2.0 | -7.5 | 43.4*
N#Cc1c(N2CCOCC2)nc(-c2ccco2)c2c1CCCC2 | 3.2 | -1.2 | 42.0* | 3.9 | 27.9
Cc1ccc(S(=O)(=O)/N=C2\C=C(Nc3cccc(C(=O)O)c3)C(=O)c3ccccc32)cc1 | 4.2 | -4.1 | 62.7* | 1.6 | 7.4
COc1ccc(C(C(=O)NC(C)C)N(C(=O)CCC(=O)Nc2nccs2)c2ccccc2F)cc1 (stereo not given) | -2.0 | -4.5 | -6.9 | -2.2 | 33.1*
COC(=O)CN(C#N)c1nc(SC)nc(N(C)C)n1 | 0.1 | 1.2 | 29.4* | -3.1 | 25.4
COC(=O)C1CN(Cc2cn(CCOC(C)=O)nn2)CCS(=O)(=O)N1Cc1ccc(C)cc1 (stereo not given) | . | 1.4 | . | . | .
COCCCNCCOCCOc1c(OC)cccc1OC | 0.4 | -0.7 | -6.4 | -5.7 | 23.9*
COc1ccc(C2C(O)C(c3c[nH]c4ccccc34)=NN2C(=O)CCl)cc1 (stereo not given) | -3.8 | -24.8 | 43.3* | -8.4 | 7.4
CCCN1CCS(=O)(=O)N(Cc2cn(Cc3ccccc3)nn2)C(C(=O)OC)C1 (stereo not given) | . | 12.1 | . | . | .
O=C(c1ccc(F)cc1Cl)N1CCC(Oc2cccnc2)CC1 | . | -2.7 | . | . | .
SMILES | APOBEC3A inh | HGIII-sPLA2 inh | CTSL1 counter | A3G deaminase | NALP1 yeast inh
CCCCCOC(=O)C1C2C=CC3(CN(c4ccccc4C)C(=O)C13)O2 (stereo not given) | 1.3 | 1.5 | 18.6* | -7.5 | 30.2
COC(=O)C1=C(C)N(Cc2cccc(C(F)(F)F)c2)C(=NCc2ccc3c(c2)OCO3)NC1c1ccc(F)cc1 (stereo not given) | . | 14.0 | . | . | .
Cc1ccc(S(=O)(=O)Nc2c(Cl)c(Cl)c(O)c3ccccc23)cc1 | -5.1 | . | 0.9 | 81.9* | 21.1
Cc1c(NC(=S)N/N=C/c2ccc([N+](=O)[O-])cc2O)c(=O)n(-c2ccccc2)n1C | -5.8 | 3.9 | 3.9 | -7.0 | .
CCN(CC)CCN(C(=O)CCS(=O)(=O)c1ccccc1)c1nc2cc3c(cc2s1)OCO3 | -5.2 | 2.5 | 75.7* | -7.5 | 16.1
O=S1(=O)c2c(NCc3ccco3)cccc2Oc2ccccc2CN1Cc1cn(Cc2cccc(F)c2)nn1 | . | -9.7 | . | . | .
Cc1ccc(-c2noc(CCC(=O)NCc3ccco3)n2)cc1 | 6.0 | -2.0 | -0.5 | -3.3 | 44.4
O=C(CSc1nnnn1-c1cccc2ccccc12)Nc1ccc(N2CCOCC2)c(Cl)c1 | 3.8 | -9.5 | -0.8 | 3.7 | 0.1
CCn1cc(-c2ccnc3cc(C(=O)O)nn23)c(C)n1 | -1.4 | 4.6 | -0.9 | -2.4 | 14.5

Screening data as filed in PubChem.
